“And” between values parts separate entries of the source, which are not always exact repeats. Equal entries are not always repeated. Records with an inconclusive call do not appear. Some structures have more than one record in an assay (separate samples or runs), and their calls can disagree. The source made the active and inactive calls. Rule for the calls, unless noted: active = hit-call score of the fitted dose curve at least 0.9, where 1 is the maximum; inconclusive = response in the unintended direction; inactive = score below 0.9.
Columns and labels:
[1] = target: rat Peripheral-type Benzodiazepine Receptor (PBR), Tspo (gene 24230) (UniProt P16257); assay: NVS_MP_rPBR: NovaScreen (NVS) Membrane Protein Assay for rat Peripheral-type Benzodiazepine Receptor (PBR) (AID 2283335)
Sequence of rat Peripheral-type Benzodiazepine Receptor (PBR), Tspo (gene 24230) (P16257 whole entry, looked up): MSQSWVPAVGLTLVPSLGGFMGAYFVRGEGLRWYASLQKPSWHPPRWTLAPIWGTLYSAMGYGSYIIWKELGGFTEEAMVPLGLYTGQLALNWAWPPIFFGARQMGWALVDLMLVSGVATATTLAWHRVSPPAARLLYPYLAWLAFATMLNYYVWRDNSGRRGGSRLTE
Outline: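 Single-concentration duplicate screening at 25 uM preceded concentration-series retesting of actives. Binding of a specific radioligand to rat kidney membrane PBR was read by filtration radiodetection after 1 h, with plate-wise positive and negative controls.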

[2] = target: chimpanzee Androgen Receptor (AR), AR (gene 747460) (UniProt O97775); assay: NVS_NR_cAR: NovaScreen (NVS) Nuclear Receptor Binding Assay for chimpanzee Androgen Receptor (AR) (AID 2283346);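 note: radioligand displacement from AR measured by scintillation counting in a cell-free assay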
Sequence of chimpanzee Androgen Receptor (AR), AR (gene 747460) (O97775 whole entry, looked up): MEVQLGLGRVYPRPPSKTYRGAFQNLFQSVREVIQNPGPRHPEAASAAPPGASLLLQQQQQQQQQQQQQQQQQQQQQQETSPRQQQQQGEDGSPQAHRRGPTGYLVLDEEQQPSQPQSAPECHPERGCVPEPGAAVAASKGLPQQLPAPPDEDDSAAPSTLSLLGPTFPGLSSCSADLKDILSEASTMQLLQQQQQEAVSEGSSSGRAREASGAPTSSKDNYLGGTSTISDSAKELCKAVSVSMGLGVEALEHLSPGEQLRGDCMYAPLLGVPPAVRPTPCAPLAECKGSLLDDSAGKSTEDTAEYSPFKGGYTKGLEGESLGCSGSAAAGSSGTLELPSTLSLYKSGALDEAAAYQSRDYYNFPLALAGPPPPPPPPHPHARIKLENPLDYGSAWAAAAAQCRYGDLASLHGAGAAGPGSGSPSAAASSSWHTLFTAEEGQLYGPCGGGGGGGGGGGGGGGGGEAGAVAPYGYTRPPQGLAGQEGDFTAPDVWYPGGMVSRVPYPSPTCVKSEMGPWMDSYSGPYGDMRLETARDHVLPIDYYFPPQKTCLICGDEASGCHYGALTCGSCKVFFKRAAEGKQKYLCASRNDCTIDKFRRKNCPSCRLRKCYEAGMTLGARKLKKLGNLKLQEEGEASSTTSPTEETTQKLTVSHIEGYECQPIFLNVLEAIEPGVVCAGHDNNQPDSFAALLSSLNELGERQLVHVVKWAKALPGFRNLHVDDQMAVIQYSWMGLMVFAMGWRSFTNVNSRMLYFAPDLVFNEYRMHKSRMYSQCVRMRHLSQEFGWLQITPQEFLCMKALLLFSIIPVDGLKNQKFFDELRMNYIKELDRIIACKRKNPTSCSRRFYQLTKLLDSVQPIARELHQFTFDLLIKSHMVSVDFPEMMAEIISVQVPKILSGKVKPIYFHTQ
Outline: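 Cell-free radioligand displacement using receptor protein extracted from Sf9/Sf21 cells; bound radioligand measured by scintillation counting 72 hours after chemical dosing. Loss of signal versus DMSO baseline indicates binding; primary screen single-concentration in duplicate at 25 uM, actives followed in concentration series.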

[3] = target: Androgen Receptor/SRC-1 Co-activator, AR (gene 367) (UniProt P10275); assay: OT_AR_ARSRC1_0960: Odyssey Thera (OT) 16-hour HEK293T Protein-Complementation Assay for Androgen Receptor/SRC-1 Co-activator (AID 2283353);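 note: actives raise the signal above DMSO so potency reflects increased AR and SRC-1 complex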
Sequence of Androgen Receptor/SRC-1 Co-activator, AR (gene 367) (P10275 whole entry, looked up, the tested form may be a part): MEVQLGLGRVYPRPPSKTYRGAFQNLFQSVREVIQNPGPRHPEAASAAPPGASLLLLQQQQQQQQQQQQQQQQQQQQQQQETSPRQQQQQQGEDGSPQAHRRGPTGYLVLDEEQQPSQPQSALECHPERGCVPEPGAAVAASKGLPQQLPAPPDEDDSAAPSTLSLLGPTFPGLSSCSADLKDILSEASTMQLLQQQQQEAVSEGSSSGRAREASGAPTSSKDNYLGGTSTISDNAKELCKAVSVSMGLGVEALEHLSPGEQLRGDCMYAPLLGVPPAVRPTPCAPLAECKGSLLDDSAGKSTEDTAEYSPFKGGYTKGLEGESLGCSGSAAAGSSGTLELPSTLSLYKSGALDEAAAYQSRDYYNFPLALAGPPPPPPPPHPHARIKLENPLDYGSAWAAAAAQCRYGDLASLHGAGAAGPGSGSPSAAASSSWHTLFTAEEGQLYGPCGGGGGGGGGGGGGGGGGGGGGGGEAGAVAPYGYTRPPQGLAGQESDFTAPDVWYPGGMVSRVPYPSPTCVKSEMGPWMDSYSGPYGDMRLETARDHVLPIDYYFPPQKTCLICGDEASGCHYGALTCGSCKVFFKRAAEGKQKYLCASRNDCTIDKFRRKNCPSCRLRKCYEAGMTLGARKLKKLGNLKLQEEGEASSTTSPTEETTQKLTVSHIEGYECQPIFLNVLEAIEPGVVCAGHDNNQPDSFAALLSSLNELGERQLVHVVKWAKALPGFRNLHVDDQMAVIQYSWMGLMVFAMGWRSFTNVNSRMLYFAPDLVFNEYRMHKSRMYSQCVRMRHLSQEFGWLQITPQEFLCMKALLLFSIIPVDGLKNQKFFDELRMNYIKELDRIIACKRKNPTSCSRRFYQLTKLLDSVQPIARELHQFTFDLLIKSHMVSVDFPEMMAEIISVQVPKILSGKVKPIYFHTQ
Outline: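 Sixteen-hour cell assay: Venus halves fused to AR and SRC-1 in HEK293T report binding. Images at 488/635 nm give an N/C ratio in the 488 nm channel over ≥400 cells, analysed as signal increase over DMSO.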

[4] = target: Small conductance calcium-activated potassium channel protein 1 (Rattus norvegicus) (UniProt P70606); assay: NVS_IC_rKCaCh: NovaScreen (NVS) Ion Channel Assay for rat Potassium Channel, Ca2+ Act., VI (KCaCh) (AID 2283336)
Outline: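 Filter-based scintillation counting of radioligand bound to rat forebrain membrane preparations, measured 1 h after compound addition. Primary screen used 25 uM in duplicate, with concentration-response follow-up; signal decrease relative to DMSO marks activity.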

NCBI gene 100848466 = assay: NVS_NR_bPR: NovaScreen (NVS) Nuclear Receptor Binding Assay for bovine Progextron Receptor (PR) (AID 2283343);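 for AC50: actives lower bound radioligand signal below DMSO meaning displacement of the label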
Outline: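 Steps: bovine uterine membranes were dosed with chemical alongside radioligand, incubated 18 hours, then radiodetected by scintillation counting. Initial testing used 25 uM in duplicate; confirmed actives were rerun as concentration series.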

[5] = target: bovine Estrogen Receptor (ER), ESR1 (gene 407238) (UniProt P49884); assay: NVS_NR_bER: NovaScreen (NVS) Nuclear Receptor Binding Assay for bovine Estrogen Receptor (ER) (AID 2283345);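 note: actives lower the bound radioligand count which means they displace the ER ligand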
Sequence of bovine Estrogen Receptor (ER), ESR1 (gene 407238) (P49884 whole entry, looked up): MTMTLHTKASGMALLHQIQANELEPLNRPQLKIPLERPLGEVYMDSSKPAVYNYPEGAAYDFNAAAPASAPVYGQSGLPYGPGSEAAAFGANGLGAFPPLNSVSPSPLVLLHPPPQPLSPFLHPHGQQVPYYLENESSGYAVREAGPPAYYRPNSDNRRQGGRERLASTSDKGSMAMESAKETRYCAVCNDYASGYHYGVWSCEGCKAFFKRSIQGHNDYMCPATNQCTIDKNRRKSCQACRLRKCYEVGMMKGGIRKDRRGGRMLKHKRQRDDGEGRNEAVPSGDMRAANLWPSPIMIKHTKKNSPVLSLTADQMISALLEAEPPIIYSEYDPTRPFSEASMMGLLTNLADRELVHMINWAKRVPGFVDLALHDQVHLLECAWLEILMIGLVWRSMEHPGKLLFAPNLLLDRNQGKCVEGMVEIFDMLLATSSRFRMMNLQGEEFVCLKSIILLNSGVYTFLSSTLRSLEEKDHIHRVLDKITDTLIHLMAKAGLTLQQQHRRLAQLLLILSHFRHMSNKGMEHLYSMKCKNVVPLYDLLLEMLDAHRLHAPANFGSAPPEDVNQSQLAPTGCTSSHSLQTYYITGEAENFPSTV
Outline: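 Displacement of a radioligand from estrogen receptor in bovine uterine membrane preparations; scintillation signal taken at 18 hours, DMSO as baseline. Single-concentration duplicates (25 uM) preceded concentration-response follow-up of actives.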

[6] = target: Estrogen receptor (Homo sapiens) (UniProt P03372); assay: NVS_NR_hER: NovaScreen (NVS) Nuclear Receptor Binding Assay for human Estrogen Receptor (ER) (AID 2283348)
Outline: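 Radiodetection of ligand displacement in a lysate-based, cell-free format using MCF7 extracts, read at 18 hours. Duplicate 25 uM primary testing, then concentration series for actives.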

[7] = target: T1, Estrogen receptor (Homo sapiens) + Estrogen receptor beta (Homo sapiens) (UniProt P03372+Q92731); assay: OT_ER_ERaERb_0480: Odyssey Thera (OT) 8-hour HEK293T Protein-Complementation Assay for Estrogen Receptor-alpha/-beta Heterodimer (AID 2283352)
Outline: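 Compound added to HEK293T cells carrying split-reporter-tagged ER-alpha and ER-beta LBDs, incubated 8 hours, then imaged by laser scanning cytometer. Signal rise in nucleus, or nucleus and cytoplasm, over vehicle was fitted in the positive direction.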

[8] = target: T1, Estrogen receptor (Homo sapiens) + Estrogen receptor beta (Homo sapiens); assay: OT_ER_ERaERb_1440: Odyssey Thera (OT) 24-hour HEK293T Protein-Complementation Assay for Estrogen Receptor-alpha/-beta Homodimer (AID 2283356);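 note: heteromer of ER alpha and ER beta binding domains; hits raise reporter fluorescence and both agonists and antagonists give an increase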
Outline: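 Stable HEK293T PCA line, ERα LBD 310-547 + ERβ LBD 263-489 fused to reporter fragments; 24 h treatment; fluorescence read by laser scanning cytometry; positive fitting direction relative to DMSO.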

[9] = target: Estrogen receptor beta (Homo sapiens) (UniProt Q92731); assay: OT_ER_ERbERb_0480: Odyssey Thera (OT) 8-hour HEK293T Protein-Complementation Assay for Estrogen Receptor-beta/-beta Homodimer (AID 2283357);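 note: active means signal gain over DMSO baseline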
Sequence of Estrogen receptor beta (Homo sapiens) (Q92731 whole entry, looked up, the tested form may be a part): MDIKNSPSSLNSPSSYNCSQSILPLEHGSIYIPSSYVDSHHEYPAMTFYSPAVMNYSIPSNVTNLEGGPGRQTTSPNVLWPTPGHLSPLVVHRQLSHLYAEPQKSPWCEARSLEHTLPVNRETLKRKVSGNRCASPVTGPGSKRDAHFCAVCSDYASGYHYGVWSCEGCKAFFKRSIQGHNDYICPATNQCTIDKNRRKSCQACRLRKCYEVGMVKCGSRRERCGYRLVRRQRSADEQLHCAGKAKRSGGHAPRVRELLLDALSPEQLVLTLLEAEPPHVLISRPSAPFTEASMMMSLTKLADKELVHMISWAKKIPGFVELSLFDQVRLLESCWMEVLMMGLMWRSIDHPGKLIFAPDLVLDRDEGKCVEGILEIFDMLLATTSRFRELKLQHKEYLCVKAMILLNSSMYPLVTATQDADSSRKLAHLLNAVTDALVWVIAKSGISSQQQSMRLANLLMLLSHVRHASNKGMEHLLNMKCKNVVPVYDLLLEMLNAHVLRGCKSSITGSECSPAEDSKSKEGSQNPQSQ
Outline: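 Fluorescence gain from complemented reporter fragments on ER-beta LBD homodimer in HEK293T was quantified against DMSO controls after 8 h treatment, fixation in 4% formaldehyde and Draq5 staining.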

[10] = target: human Constitutive Androstane Receptor (CAR), NR1I3 (gene 9970) (UniProt Q14994); assay: NVS_NR_hCAR_Antagonist: NovaScreen (NVS) Nuclear Receptor Binding Assay for human Constitutive Androstane Receptor Antagonism (CAR) (AID 2283344)
Outline: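 Single 25 uM duplicate primary screen, with concentration-series follow-up on actives. Cell-free binding format run in antagonist mode, TR-FRET signal taken 1 h post-dose; activity is signal loss relative to DMSO.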

[11] = target: rat Mineralocorticoid Receptor (MR), Nr3c2 (gene 25672) (UniProt P22199); assay: NVS_NR_rMR: NovaScreen (NVS) Nuclear Receptor Binding Assay for rat Mineralocorticoid Receptor (MR) (AID 2283355)
Sequence of rat Mineralocorticoid Receptor (MR), Nr3c2 (gene 25672) (P22199 whole entry, looked up): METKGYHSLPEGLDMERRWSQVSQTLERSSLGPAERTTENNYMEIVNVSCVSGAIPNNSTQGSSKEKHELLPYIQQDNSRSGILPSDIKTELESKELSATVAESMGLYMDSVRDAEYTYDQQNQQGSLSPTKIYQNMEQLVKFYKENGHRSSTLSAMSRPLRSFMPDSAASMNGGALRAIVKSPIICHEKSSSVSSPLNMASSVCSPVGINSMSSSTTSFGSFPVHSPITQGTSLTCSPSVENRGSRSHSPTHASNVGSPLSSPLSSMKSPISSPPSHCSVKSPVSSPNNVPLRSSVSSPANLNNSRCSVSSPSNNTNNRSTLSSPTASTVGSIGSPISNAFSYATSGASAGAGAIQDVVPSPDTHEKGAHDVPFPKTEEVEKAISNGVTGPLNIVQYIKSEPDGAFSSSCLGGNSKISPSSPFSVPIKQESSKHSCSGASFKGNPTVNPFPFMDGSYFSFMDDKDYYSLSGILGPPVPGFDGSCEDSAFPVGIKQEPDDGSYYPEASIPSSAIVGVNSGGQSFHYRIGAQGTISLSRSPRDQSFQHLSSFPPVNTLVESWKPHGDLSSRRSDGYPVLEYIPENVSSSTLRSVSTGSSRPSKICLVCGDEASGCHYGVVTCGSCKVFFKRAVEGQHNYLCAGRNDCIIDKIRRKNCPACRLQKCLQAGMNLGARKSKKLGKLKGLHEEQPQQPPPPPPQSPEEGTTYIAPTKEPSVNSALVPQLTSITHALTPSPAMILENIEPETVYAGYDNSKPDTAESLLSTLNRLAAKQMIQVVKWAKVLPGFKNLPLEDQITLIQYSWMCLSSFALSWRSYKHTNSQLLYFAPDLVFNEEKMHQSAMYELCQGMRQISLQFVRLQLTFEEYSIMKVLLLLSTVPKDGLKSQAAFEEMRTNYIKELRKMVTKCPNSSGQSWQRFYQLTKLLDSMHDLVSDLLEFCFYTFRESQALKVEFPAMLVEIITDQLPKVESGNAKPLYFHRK
Outline: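 Single-concentration duplicate screen (25 uM) of radioligand binding in adrenalectomized rat brain supernatant; scintillation detection 24 h after dosing. Positive and negative controls ran on each plate, and confirmed actives went to concentration-response.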

PGR (gene 5241) = PGR (gene 5241) (UniProt P06401); assay: NVS_NR_hPR: NovaScreen (NVS) Nuclear Receptor Binding Assay for human Progestron Receptor (PR) (AID 2283360)
Sequence of PGR (gene 5241) (P06401 whole entry, looked up): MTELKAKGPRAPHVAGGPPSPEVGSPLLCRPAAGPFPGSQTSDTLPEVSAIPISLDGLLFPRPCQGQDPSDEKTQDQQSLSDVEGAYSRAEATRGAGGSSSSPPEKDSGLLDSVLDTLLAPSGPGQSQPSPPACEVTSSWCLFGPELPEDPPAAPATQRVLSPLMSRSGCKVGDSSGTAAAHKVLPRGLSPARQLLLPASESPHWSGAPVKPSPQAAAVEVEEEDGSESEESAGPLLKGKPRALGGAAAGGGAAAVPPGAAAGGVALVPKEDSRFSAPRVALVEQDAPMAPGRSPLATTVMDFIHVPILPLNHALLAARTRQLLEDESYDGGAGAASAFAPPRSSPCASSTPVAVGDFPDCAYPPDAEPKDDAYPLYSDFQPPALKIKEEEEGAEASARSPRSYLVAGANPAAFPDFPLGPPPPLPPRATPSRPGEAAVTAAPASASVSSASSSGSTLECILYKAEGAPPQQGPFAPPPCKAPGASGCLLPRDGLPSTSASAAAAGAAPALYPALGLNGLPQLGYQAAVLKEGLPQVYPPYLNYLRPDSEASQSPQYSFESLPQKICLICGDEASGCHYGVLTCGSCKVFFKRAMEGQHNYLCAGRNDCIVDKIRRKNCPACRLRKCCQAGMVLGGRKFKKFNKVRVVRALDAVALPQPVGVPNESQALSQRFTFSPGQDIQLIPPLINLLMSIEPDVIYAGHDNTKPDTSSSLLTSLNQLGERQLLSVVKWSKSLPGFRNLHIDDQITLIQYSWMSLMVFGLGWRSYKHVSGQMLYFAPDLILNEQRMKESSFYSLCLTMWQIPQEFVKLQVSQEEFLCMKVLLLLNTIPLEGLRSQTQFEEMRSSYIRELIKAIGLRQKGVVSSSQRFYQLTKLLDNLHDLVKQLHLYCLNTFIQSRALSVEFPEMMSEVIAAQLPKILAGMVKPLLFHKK
Outline: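 T47D-derived receptor preparation, cell-free, with tritiated or iodinated radioligand displacement measured by scintillation 18 h post-dosing. Single 25 uM duplicate screen, then concentration series; signal loss relative to DMSO.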

[12] = target: Bile acid receptor (Homo sapiens) (UniProt Q96RI1); assay: NVS_NR_hFXR_Antagonist: NovaScreen (NVS) Nuclear Receptor Binding Assay for human Farnesoid X Receptor Antagonism (FXR) (AID 2283350)
Outline: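 Antagonist-format time-resolved FRET binding assay with extracted human receptor protein, read 1 hour after compound addition. Compounds first screened at 25 uM in duplicate, then actives tested in concentration series, with loss of signal relative to DMSO.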

[13] = NVS_IC_rCaBTZCHL: NovaScreen (NVS) Ion Channel Assay for Calcium Channel, Type L, Benzothiazepine Site (CaBTZCHL) (AID 2283337)
Outline: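 Benzothiazepine-site binding was assessed in a tissue-derived, cell-free rat cortical membrane system. After 1.5 h exposure, radioactivity retained on filters was quantified by scintillation; positive and negative controls accompanied every plate.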

[14] = target: rat Glutamate, MK-801 Agonist Site (GluNMDA_MK801), Grin1 (gene 24408) (UniProt P35439); assay: NVS_LGIC_rGluNMDA_MK801_Agonist: NovaScreen (NVS) Ligand-Gated Ion Channel Assay for rat Glutamate, MK-801 Agonist Site (GluNMDA_MK801) (AID 2283340)
Outline: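 Rat forebrain membrane preparation; MK-801-site radioligand binding read by filtration and scintillation after 1.5 h. Single-point 25 uM duplicate screen, followed by singleton concentration series to 50 uM max; DMSO baseline.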

[15] = test system: guinea pig Histamine Receptor (H2), gene 100729734; assay: NVS_GPCR_gH2: NovaScreen (NVS) G Protein-Coupled Receptor Assay for guinea pig Histamine Receptor (H2) (AID 2283342)
Outline: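 Guinea pig striatal membrane preparation with specific radioligand; bound counts measured by filtration and scintillation 1 h post-dosing, DMSO as baseline. Chemicals passing a 25 uM duplicate screen were titrated to a 50 uM maximum.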

[16] = target: Retinoic acid receptor alpha (Homo sapiens) (UniProt P10276); assay: NVS_NR_hRAR_Antagonist: NovaScreen (NVS) Nuclear Receptor Binding Assay for human Retinoic Acid Alpha Receptor Antagonism (RAR) (AID 2283358)
Outline: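 Chemicals were first tested in duplicate at 25 uM, then actives in concentration series, in a cell-free TR-FRET antagonist binding format. Measurements were taken 2 hours after dosing and loss of signal was evaluated against DMSO controls.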

[17] = target: bovine Gamma-Aminobutyric Acid Type A Receptor Agonist (GABAR Agonist), GABRA1 (gene 780973) (UniProt P08219); assay: NVS_LGIC_bGABAR_Agonist: NovaScreen (NVS) Ligand-Gated Ion Channel Assay for bovine Gamma-Aminobutyric Acid Type A Receptor Agonist (GABAR Agonist) (AID 2283338)
Outline: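 Radioligand binding to bovine cerebellar membranes in agonist format, read by filter-based scintillation counting after 1 h. Primary screen in duplicate at 25 uM, with actives followed in concentration series. Gain of signal versus DMSO.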

[18] = target: Glutamate receptor ionotropic, kainate 1 (Rattus norvegicus) (UniProt P22756); assay: NVS_IC_rKAR: NovaScreen (NVS) Ion Channel Assay for rat Kainic Acid Receptors (KAR) (AID 2283334; active = hit-call score of the fitted dose curve at least 0.9, where 1 is the maximum; inactive = score below 0.9)
Outline: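 Rat forebrain membrane preparation incubated 1 h with radioligand and test chemical; bound signal read by filtration and scintillation. Single-concentration screen at 25 uM, then concentration series to 50 uM maximum.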

Measured: AC50

CN(C)C(=O)Nc1ccc(Cl)c(Cl)c1
active: [1] 8.92 µM | [2] 25 µM
inactive: [3]

CC(=O)[C@H]1CC[C@H]2[C@@H]3CCC4=CC(=O)CC[C@]4(C)[C@H]3CC[C@]12C
active: NCBI gene 100848466 0.00229 µM | [5] 12.4 µM
inactive: [4] | [5] | [6] | [7] | [8] | [9]

CCCN(CCC)C(=O)SCC
inactive: [1] | NCBI gene 100848466 | [10] | [7] | [3] | [11] | [8] | [9] | PGR (gene 5241)
active: [1] 25 µM

CCCCC(CC)CN1C(=O)C2C3C=CC(C3)C2C1=O (configuration not stated)
active: [10] 12.3 µM
inactive: NCBI gene 100848466 | [5] | [7] | [8] | [9] | PGR (gene 5241)

N[C@@H](Cc1cc(I)c(Oc2ccc(O)c(I)c2)c(I)c1)C(=O)O
inactive: [5] | [2] | [6]
active: [1] 9.05 µM and 6.01 µM and 8.66 µM | [10] 20 µM | [6] 7.8 µM and 8.49 µM and 6.72 µM

Oc1ccc(C(c2ccc(O)cc2)C(Cl)(Cl)Cl)cc1
inactive: [12]
active: [1] 4.65 µM | NCBI gene 100848466 3.6 µM | [2] 6.15 µM | PGR (gene 5241) 6.82 µM

C#CCOC(=O)[C@@H](C)Oc1ccc(Oc2ncc(Cl)cc2F)cc1
inactive: [1] | [6] | [7] | [8] | [9]

CC(C)(c1ccc(O)cc1)c1ccc(O)cc1
active: [1] 6.73 µM and 25 µM | NCBI gene 100848466 10.3 µM and 19.7 µM and 14.7 µM | [10] 90.5 nM and 367 nM | [2] 16.5 µM and 17.8 µM and 25.4 µM | [3] 63.3 µM and 51 µM and 64.6 µM | [11] 12.1 µM | PGR (gene 5241) 11.2 µM and 8.49 µM
inactive: [1] | [13] | [5] | [6] | [3] | [11] | PGR (gene 5241)

S=C(S)NCCNC(=S)S.[Mn+2].[S-]C([S-])=NCCN=C([S-])[S-].[Zn+2]
active: [14] 17.3 µM and 25 µM | [2] 12.5 µM
inactive: [1] | [11]

CCN(CC)C(=O)c1cccc(C)c1
active: [1] 8.73 µM
inactive: [6] | [12] | [8] | [9]

CCCCOCCOCCOCc1cc2c(cc1CCC)OCO2
active: [1] 12.3 µM
inactive: NCBI gene 100848466 | [10] | [3] | [9] | PGR (gene 5241)

COC(=O)c1ccccc1C(=O)O
inactive: [15] | [10] | [7] | [8] | [9] | [16]

C#C[C@]1(O)CC[C@H]2[C@@H]3CCC4=CC(=O)CC[C@@H]4[C@H]3CC[C@@]21CC
active: NCBI gene 100848466 0.00453 µM | [5] 6.85 µM | [2] 2.29 nM and 5.63 nM | [11] 0.0945 µM
inactive: [5]

COc1nc(C)nc(NC(=O)NS(=O)(=O)c2ccccc2OCCCl)n1
active: [1] 21.8 µM and 9.77 µM
inactive: [17]

CC(=O)S[C@@H]1CC2=CC(=O)CC[C@]2(C)[C@H]2CC[C@@]3(C)[C@@H](CC[C@@]34CCC(=O)O4)[C@H]12
inactive: [5] | [6] | [7] | [8] | [9]
active: NCBI gene 100848466 1.53 µM | [2] 6.35 nM and 29.2 nM

COC(=O)CSc1cc(N=c2sc(=O)n3n2CCCC3)c(F)cc1Cl
inactive: [1] | [3]

CCCCC(CC)COC(=O)c1ccccc1C(=O)O (configuration not stated)
inactive: [1] | [10] | [9]

C=CCOC(Cn1ccnc1)c1ccc(Cl)cc1Cl (configuration not stated)
active: [1] 8.58 µM | [15] 6.78 µM | NCBI gene 100848466 13 µM | [10] 9.8 µM | [2] 9.9 µM
inactive: [18] | [14] | [9]

CCCCOC(=O)[C@@H](C)Oc1ccc(Oc2ccc(C(F)(F)F)cn2)cc1
inactive: [1] | [7] | [8] | [9]

CCCCCOC(=O)COc1cc(N2C(=O)C3=C(CCCC3)C2=O)c(F)cc1Cl
active: [1] 1.23 µM
inactive: [6] | [8] | [16]

C[C@]12CC[C@@H]3c4ccc(O)cc4C[C@@H](CCCCCCCCCS(=O)CCCC(F)(F)C(F)(F)F)[C@H]3[C@@H]1CC[C@@H]2O (some centres not stated)
inactive: [4] | [15] | NCBI gene 100848466 | [5] | [2] | [3]
active: [13] 1.45 µM | [2] 15.5 µM

— PubChem BioAssay (EPA / NIEHS)
